± gives the standard deviation of the averaged measurements.
Experiments:
DLD1 [1] = experiment: cell viability (CellTiter-Glo) relative to plate median (fraction of plate median); higher = more viable cells; settings: 5 µM; treatment time 24 h; reporter: 7TFP
Summary of the method: (§1)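 Luminescence, normalised well by well to the plate median, is tabulated as a mean of independent replicates. There were two replicates, run on colorectal cancer lines stably transduced with lentiviral TCF/Wnt firefly luciferase reporters and dosed with library compounds at a final 5 µM for 24 h. Readouts were firefly luciferase or CellTiterGlo on parallel plates.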

HCT116 = experiment: as above; settings: 5 µM; treatment time 24 h; reporter: TCF4/Wnt
Summary of the method: as §1

SW480 [2] = experiment: as above; settings: 5 µM; treatment time 24 h; reporter: 7TFP
Summary of the method: as §1

DLD1 [3] = experiment: TCF/Wnt firefly luciferase reporter signal relative to plate median (fraction of plate median); higher = higher Wnt reporter signal; settings: 5 µM; treatment time 24 h; reporter: 7TFP
Summary of the method: as §1

SW480 [4] = experiment: as above; settings: 5 µM; treatment time 24 h; reporter: 7TFP
Summary of the method: as §1

Compound	cell viability (DLD1 [1])	cell viability (HCT116)	cell viability (SW480 [2])	TCF/Wnt firefly luciferase reporter signal (DLD1 [3])	TCF/Wnt firefly luciferase reporter signal (SW480 [4])
CCCCc1oc2ccccc2c1C(=O)c1cc(I)c(OCCN(CC)CC)c(I)c1	1.02 ± 0.089	1.02 ± 0.036	0.964 ± 0.019	1.02 ± 0.029	1.04 ± 0.1
CC1(C)CC[C@]2(C(=O)O)CC[C@]3(C)C(=CCC4[C@@]5(C)CC[C@@H](O)C(C)(C)C5CC[C@]43C)C2C1 (stereo not given in full)	0.967 ± 0.032	1.11 ± 0.092	1.08 ± 0.014	0.955 ± 0.093	0.9805 ± 0.005
Cn1c(=O)c2c(ncn2C)n(C)c1=O	0.899 ± 0.05	0.953 ± 0.081	0.952 ± 0.0014	0.981 ± 0.11	1.01 ± 0.04
O=C(O)c1cc(-c2ccc(F)cc2F)ccc1O	0.973 ± 0.0042	1.07 ± 0.057	1.01 ± 0.021	1.32 ± 0.13	1.16 ± 0.021
C[C@]12CCC[C@H](O1)c1c(cc3c(c1O)C(=O)c1c(O)cc(O)cc1C3=O)O2 [Averufin (Isoform B, Compound ID 7395)]	1.09 ± 0.14	1.01 ± 0.014	1.03 ± 0.054	1.02 ± 0.035	0.942 ± 0.14
CC(C)=CCc1c2c(c(O)c3c(=O)c(O)c(-c4ccccc4)oc13)C=CC(C)(C)O2	1.03 ± 0.052	0.998 ± 0.088	1.025 ± 0.0071	0.935 ± 0.0099	0.974 ± 0.011
CCN(CC)CCOC(=O)c1ccc(N)cc1	1.01 ± 0.12	1.05 ± 0.028	1.03 ± 0.021	1.09 ± 0.092	1.06 ± 0.014
NC1=NCCN1CC(=O)O	0.897 ± 0.036	1.03 ± 0.072	0.976 ± 0.0014	1.06 ± 0.094	0.985 ± 0.016
COc1ccc2c(c1)OC/C(=C\c1ccc(OC)c(O)c1)C2=O	0.933 ± 0.054	1.02	1.03 ± 0.035	0.972 ± 0.11	0.98 ± 0.086
Cc1onc(-c2c(Cl)cccc2Cl)c1C(=O)N[C@@H]1C(=O)N2[C@@H]1SC(C)(C)[C@@H]2C(=O)O	0.935 ± 0.027	1.05 ± 0.073	0.972 ± 0.036	1 ± 0.042	1.15 ± 0.16
CC(=O)CC(=O)CCC(=O)O	1.02 ± 0.11	0.996 ± 0.12	0.935 ± 0.033	0.844 ± 0.13	0.939 ± 0.02
COc1cc([S+](C)[O-])ccc1-c1nc2cccnc2[nH]1 (stereo not given)	0.968 ± 0.028	0.979 ± 0.058	0.953 ± 0.025	0.907 ± 0.22	0.794 ± 0.057
COC(=O)[C@H]1[C@H]2C[C@H]3c4[nH]c5ccccc5c4CCN3C[C@@H]2CC[C@@H]1O	0.988 ± 0.06	0.984 ± 0.066	1.06 ± 0.014	1.01 ± 0.039	1.06 ± 0.028
Cc1cc(=O)oc2cc(O)cc(O)c12	1.05 ± 0.042	1.11 ± 0.11	1 ± 0.053	0.888 ± 0.12	0.975 ± 0.12
CC(=O)Oc1cc(-c2coc3cc(OC(C)=O)c(OC(C)=O)c(OC(C)=O)c3c2=O)cc(OC(C)=O)c1OC(C)=O	1 ± 0.015	1.09 ± 0.2	0.998 ± 0.018	1.09 ± 0.17	0.95 ± 0.1
CC(=O)O[C@@H]1C=C[C@]2(C)C(C[C@@H](OC(C)=O)[C@]3(C)C4=CC(=O)O[C@H](c5ccoc5)[C@@]4(C)CCC23)C1(C)C (stereo not given in full)	1.06 ± 0.035	1.08 ± 0.042	1.03 ± 0.014	1.09 ± 0.021	1.12 ± 0.078
Cc1cc(=O)[nH]c(=S)[nH]1	1.07 ± 0.05	1.01 ± 0.072	0.979 ± 0.018	1.07 ± 0.071	0.9835 ± 0.0064
Nc1nc(F)nc2c1ncn2[C@@H]1O[C@H](COP(=O)(O)O)[C@@H](O)[C@@H]1O	0.987 ± 0.061	0.942 ± 0.019	0.972 ± 0.054	0.926 ± 0.018	1.04 ± 0.021
CN(Cc1cnc2nc(N)nc(N)c2n1)c1ccc(C(=O)N[C@@H](CCC(=O)O)C(=O)O)cc1	0.475 ± 0.1	1.055 ± 0.0071	1.1	0.739 ± 0.3	1.07 ± 0.064
CN(C)CCN(Cc1ccccc1)c1ccccn1	0.9435 ± 0.0078	0.925 ± 0.13	1 ± 0.022	1 ± 0.25	1.03 ± 0.05
CO/C=C/C(=O)c1cc2cnc3c(=N)cc(NC(C)=O)c([nH]1)c23 [Lymphostin]	1.08 ± 0.042	0.71 ± 0.12	1.14 ± 0.092	0.891 ± 0.011	0.947 ± 0.028
CC(=O)c1c(O)cc(O)cc1O	1.02 ± 0.035	1.03 ± 0.035	1.04 ± 0.068	1.08 ± 0.042	0.938 ± 0.033
CC1(C)Oc2ccc3ccc(=O)oc3c2CC1O (stereo not given)	0.993 ± 0.011	1.01 ± 0.042	1.07 ± 0.021	0.996 ± 0.19	0.791 ± 0.089
CC12CCC(CC1)C(C)(C)O2	0.996 ± 0.049	1.055 ± 0.0071	0.934 ± 0.019	1.21 ± 0.18	1.11 ± 0.099
Cc1ncc([N+](=O)[O-])n1CCO	1.08 ± 0.064	1.06 ± 0.071	1.02 ± 0.014	1.06 ± 0.042	0.964 ± 0.11
CC(=O)OC1CC[C@@]2(C)C(CC[C@H]3[C@@H]4CC=C(C(C)=O)[C@@]4(C)C(=O)C[C@@H]32)C1 (stereo not given in full)	1 ± 0.012	1.05 ± 0.081	1.04 ± 0.072	1.08 ± 0.014	1.06 ± 0.05
CCCCCCOc1ccccc1C(N)=O	0.9695 ± 0.0078	0.954	0.962 ± 0.041	1.09 ± 0.21	1.11 ± 0.13
CCN(CC)CCOc1ccc(C(=C(Cl)c2ccccc2)c2ccccc2)cc1	0.983 ± 0.019	0.971 ± 0.041	0.939 ± 0.073	0.914 ± 0.028	1.01 ± 0.27
COC(=O)C1=C(C)NC(C)=C(C(=O)OCC(C)C)C1c1ccccc1[N+](=O)[O-] (stereo not given)	0.869 ± 0.11	1 ± 0.041	0.905 ± 0.071	0.961 ± 0.24	0.923 ± 0.037
CCc1cn([C@H]2C[C@H](O)[C@@H](CO)O2)c(=O)[nH]c1=O	0.9885 ± 0.0021	0.968 ± 0.073	1.01 ± 0.023	1.03 ± 0.14	1.08 ± 0.085
